Measurements taken from PubChem BioAssay (EPA / NIEHS).
Calls of active or inactive are those of the source. How the source made its calls: active means hit-call score of the fitted dose curve at least 0.9, where 1 is the maximum; inactive means score below 0.9.

These compounds were tested on Glutamate-cysteine ligase catalytic (GCLC), GCLC (gene 2729) (assay: LTEA_HepaRG_GCLC: Life Technologies and Expression Analysis (LTEA) Assay for Glutamate-cysteine ligase catalytic (GCLC) using HepaRG (AID 2283498)). Conditions: mRNA level, 48 h; actives raise or lower the signal.
Procedure: LTEA_HepaRG is a cell based, multiplexed-readout assay that uses HepaRG, a human liver cell line, with measurements taken at 48 hours after chemical dosing on a 96-well plate.LTEA_HepaRG_GCLC is one of 102 assay component(s) measured in the LTEA HepaRG cell culture assay. It is a marker of Oxidative Stress.Data from the assay component LTEA_HepaRG_GCLC was analyzed into 1 endpoint. This assay endpoint, LTEA_HepaRG_GCLC, was analyzed with bidirectional fitting relative to DMSO as the negative control and baseline of activity. Using a type of inducible reporter, measures of mRNA induction for gain or loss-of-signal activity can be used to understand regulation of transcription factor activity. To generalize the intended target to other relatable targets, this assay endpoint is annotated to the ligase intended target family, where the subfamily is C-N ligase.
A total of 1060 chemcials from the ToxCast library were tested in eight-point concentration-response experiments. Cell culture and cytotoxicity assays were conducted at Thermo Fisher Scientific's Custom Services facility (Madison, WI). A single lot of human HepaRG cells (Thermo Fisher Scientific, Frederick, MD) was used for the cell culture experiments. 96-well format collagen type I coated plates of human HepaRG cells were prepared using established methods. Briefly, cryopreserved HepaRG cells were thawed, plated at a density of approximately 100,000 cells/well in HepaRG Thaw, Plate, and General Purpose media (HPRG770, Thermo Fisher Scientific), and incubated for 48 hours. 0.5% DMSO was selected as vehicle control to balance the requisite need of DMSO in HepaRG cultures to maintain differentiation (for example, baseline metabolism, proportions of hepatocytes vs. cholangiocytes), while enabling further hepatic receptor pathway activation (for example, PXR and CAR) in response to chemical exposure. 48 hours after plating, the culture medium was replaced with HepaRG Serum-Free Incudtion Media. Cells were exposed to each test chemical in duplicate and maintained in CO2 incubators for another 48 hours. Chemical plates were thawed to room temperature and 200x concentrations of treatment groups were prepared. 8-point conentration-reponse curves were made with the highest exposure at 100 uM, followed by half-log dilutions, all in 0.5% DMSO. Each test plate contained variouse controls, induction positive controls (1mM phenobarbital), cytotoxicity positive controls ([…] aflatoxin B1), vehicle controls (0.5% DMSO), and total lysis controls (0.5% DMSO). Cell morphology images were taken using an Essen IncuCyte FLR automated microscope, with six 96-well plates imaged in about 24 minutes. Images were captured and exported and JPEG files. Spent culture media was transfered to black-well plates for the LDH assay, and remaining media was sorted at -80 C for later use. Cells were treated with RLT buffer and frozen until shipped for gene expression analysis. Total RNA was isolated from the cell suspension in 75 uL of Buffer RLT (Qiagen, Germantown, MD 20874) by Quintiles/Expression Analysis (Durham, NC) using a custom isolation procedure. Total RNA from each plate well was transferred to a preamplification plate. Fluidigm's 96.96 Dynamic ArrayTM (Fluidigm, Amsterdam, the Netherlands) technology was used for gene expression analyses by quantitative reverse transcription polymerase chain reaction (qRT-PCR, performed by Quintiles/Expression Analysis, Durham, NC)89. Standard TaqManTM Assays (Applied Biosystems/ThermoFisher Scientific, Foster City, CA) were used to assess the expression of 93 genes selected based on their selectivity and sensitivity to important hepatic receptors known to be modulated by environmental chemicals; importance in human hepatocyte functionality; and hepatotoxicity. […]

Structure (SMILES)	outcome	AC50
C#C[C@]1(O)CC[C@H]2[C@@H]3CCC4=CC(=O)CC[C@@H]4[C@H]3CC[C@@]21CC	inactive	–
COC(=O)c1ccc(I)cc1S(=O)(=O)NC(=O)Nc1nc(C)nc(OC)n1	inactive	–
COC(=O)CSc1cc(N=c2sc(=O)n3n2CCCC3)c(F)cc1Cl	inactive	–
CCOC(=O)c1ccc(O)cc1	inactive	–
CCNc1nc(N)nc(Cl)n1	inactive	–
COCCO	inactive	–
CCCN(CCC)c1c([N+](=O)[O-])cc(C(F)(F)F)c(N)c1[N+](=O)[O-]	inactive	–
S=C([S-])NCCNC(=S)[S-].[Mn+2]	inactive	–
OB(O)O	inactive	–
CCC(C)OC(=O)N1CCCCC1CCO (stereo not given)	inactive	–
CC1(C)C(C=C(Cl)Cl)C1C(=O)OCc1cccc(Oc2ccccc2)c1 (stereo not given)	inactive	–
CCSC(=O)N(CC(C)C)CC(C)C	inactive	–
O=C(O)c1ccccc1	inactive	–
CCOC(=O)C(C)Oc1ccc(Oc2nc3ccc(Cl)cc3o2)cc1 (stereo not given)	inactive	–
C[C@]12CC[C@@H]3c4ccc(O)cc4C[C@@H](CCCCCCCCCS(=O)CCCC(F)(F)C(F)(F)F)[C@H]3[C@@H]1CC[C@@H]2O (stereo not given in full)	–	19.9 µM (active)
COc1c(Cl)ccc(Cl)c1C(=O)O	inactive	–
CCOC(=O)NCCOc1ccc(Oc2ccccc2)cc1	inactive	–
N#CSCSc1nc2ccccc2s1	inactive	–
CC(=O)[C@H]1CC[C@H]2[C@@H]3CCC4=CC(=O)CC[C@]4(C)[C@H]3CC[C@]12C	–	91.1 µM (active)
CC(C)(c1ccc(O)cc1)c1ccc(O)cc1	inactive	–

Structure (SMILES)	outcome	AC50
O=C(c1ccccc1)C1CCCCC1	inactive	–
C#CCOC(=O)[C@@H](C)Oc1ccc(Oc2ncc(Cl)cc2F)cc1	inactive	–
CCCCCOC(=O)COc1cc(N2C(=O)C3=C(CCCC3)C2=O)c(F)cc1Cl	inactive	–
CCCCOCCOCCOCc1cc2c(cc1CCC)OCO2	inactive	–
O=C(c1ccc(O)cc1O)c1ccc(O)cc1O	inactive	–
C=CCOC(Cn1ccnc1)c1ccc(Cl)cc1Cl (stereo not given)	–	88.7 µM (active)
c1ccc2[nH]c(-c3cscn3)nc2c1	–	50 µM (active)
N[C@@H](Cc1cc(I)c(Oc2ccc(O)c(I)c2)c(I)c1)C(=O)O	–	40 µM (active)
O=C(Nc1ccc([N+](=O)[O-])cc1Cl)c1cc(Cl)ccc1O	–	4.26 µM (active)
COC(=O)c1ccccc1C(=O)O	inactive	–
CCCCC(CC)CN1C(=O)C2C3C=CC(C3)C2C1=O (stereo not given)	inactive	–
CCN(CC)C(=O)c1cccc(C)c1	inactive	–
Cc1nn(C)c(Oc2ccccc2)c1C=NOCc1ccc(C(=O)OC(C)(C)C)cc1	inactive	–
S=C(S)NCCNC(=S)S.[Mn+2].[S-]C([S-])=NCCN=C([S-])[S-].[Zn+2]	inactive	–
CCCOC(=O)c1ccc(C(=O)OCCC)nc1	inactive	–
Oc1ccc(C(c2ccc(O)cc2)C(Cl)(Cl)Cl)cc1	–	77.2 µM (active)
CC(C)(C)[C@@H](O)[C@@H](Cc1ccc(Cl)cc1)n1cncn1	inactive	–
CCN(Cc1c(F)cccc1Cl)c1c([N+](=O)[O-])cc(C(F)(F)F)cc1[N+](=O)[O-]	–	50 µM (active)
CCCCOC(=O)[C@@H](C)Oc1ccc(Oc2ccc(C(F)(F)F)cn2)cc1	inactive	–
CCCCCCC(C)OC(=O)COc1nc(F)c(Cl)c(N)c1Cl (stereo not given)	inactive	–
